Test system: HCoV-OC43
Parameters: species or system RD
Conditions: 24 h, 10 µM; inhibitor

**Q.** Which “OC43 Inhibition rate” value does the source give for Cc1c([C@H](C)[C@@H]2NC[C@@H](C)C[C@H]2O)ccc2c1C[C@H]1[C@H]2CC=C2C[C@@H](O)CC[C@@]21C [Veratramine, veratramine] here?
**A.** The value was 77.2.

**Q.** C=C1C(=O)O[C@@H]2[C@H]3O[C@]3(C)CC/C=C(\C)CC[C@@H]12 [Parthenolide] was tested. Which “OC43 Inhibition rate” value did it give?
**A.** Its value is 36.9.

**Q.** With CC1=C[C@]23C(=O)[C@@H](C=C(COC(=O)c4ccccc4)[C@@H](O)[C@]2(O)[C@H]1OC(=O)c1ccccc1)[C@H]1[C@@H](C[C@H]3C)C1(C)C [Ingenol 3,20-dibenzoate, ingenol 3,20-dibenzoate] as the compound, how does the “OC43 Inhibition rate” value read?
**A.** The value was 82.9.

Source: article PMC12431657, “Discovery and mechanistic insights of dibenzoylmethane as a broad spectrum inhibitor of coronavirus” (PLOS Pathogens, 2025)
